For orientation: inhibition means the change of the read-out against control, counted positive when it falls.

About 2,700 (0.77%) of roughly 350,000 compounds were called active. Many of the other results were omitted from the sample, so actives are more common in it than they were. Values without a mark were called inactive.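 Rule for the calls: active = inhibition reaching at least a set limit at 20 µM in the primary screen (cut at about 59% in these data); inactive = the rest.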

This note sets out measurements from PubChem BioAssay AID504690 (Sanford-Burnham Center for Chemical Genomics, 2011).

In this test the test system is glucose-6-phosphate dehydrogenase-6-phosphogluconolactonase (Plasmodium falciparum 3D7). In words: PfG6PD enzyme inhibitors, primary screen, biochemical, fluorescence intensity, uHTS (AID 504690).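 Note: 0% = DMSO wells with substrate and 100% = DMSO wells lacking glucose-6-phosphate.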 As to conditions: PfGluPho enzyme, NADPH resazurin-diaphorase fluorescence; at 20 µM; stronger effect = higher value. For orientation: Alamar Blue is a resazurin reagent that responds to reducing activity.
As to `Cc1ccc(OCCOCCOc2ccc(Br)cc2/C=N\NC(=O)c2ccncc2)cc1`, the inhibition was 40.5%. Next, `Cc1ccc(/C=C/C(=O)Nc2ccc([N+](=O)[O-])c(NC(=O)/C=C/c3ccc(C)o3)c2)o1`: 82.9% (active). Consider `O=C(Nc1cccc(Cl)c1)Nc1ccccc1NS(=O)(=O)c1cccs1`, for which the inhibition is -1.49%. `Cc1ccc(NC(=O)C2CCC(C(C)(C)C)CC2)cc1S(=O)(=O)N1CCOCC1` (stereo not given): the inhibition was 30.1%. To `COc1ccccc1N1CCN(c2nc(C)cc(=O)[nH]2)CC1` belongs 15.1%; to `Cc1cccc(N2CCC(NCc3c(C(=O)N4CCCCC4)nc4c(C)cccn34)CC2)c1`, -3.68%.

Consider `COc1cc2c(C(=O)N(C)c3cc(Cl)ccc3OC)cn(C)c(=O)c2cc1OC`, for which the inhibition is -11.9%. `COc1ccc(S(=O)(=O)N2CCOCC2)cc1NC(=O)Cc1coc2cc(C)ccc12`: the inhibition is -4.24%. For `Cc1noc(C)c1CSc1nc2cc(S(=O)(=O)N3CCOCC3)ccc2o1`, the inhibition is 46.6%. In the case of `C=CCOc1ccc(Cl)cc1CNCCCN1CCOCC1`, the inhibition was -22.9%. Next, `N#Cc1c(N)sc2c1CCN(C(=O)OCc1ccccc1)C2`: 42.3%. On to `CC1CN(C(=S)Nc2ccc(S(N)(=O)=O)cc2)CC(C)O1` (stereo not given), for which the inhibition is 13.9%.

Consider `CCCNc1c(N)c(=O)c1=O`, for which the inhibition is -14.2%. For the compound `COc1ccc(OCc2n[nH]c(=S)n2N)cc1`, the inhibition is 71.3% (active). For the compound `CCOc1ccc(NS(=O)(=O)c2ccc(Cl)c(C(=O)N(C)Cc3cccnc3)c2)cc1`, the inhibition is -26.1%. For `CC(C)[C@H](NC(=O)N1CCn2c1nc1ccccc12)C(=O)NCc1ccc2c(c1)OCO2`, the inhibition is 20.7%. For the compound `CN1CCN(c2nc(Nc3ccc(O)cc3)nc3ccccc23)CC1`, the inhibition was 3.52%. Next, `Cc1ccc(-c2nc3ccc(Cl)cn3c2Cc2ccccc2)cc1`: 87.1% (active). As for `CC(Oc1cccc(Cl)c1)C(=O)Nc1ccc(S(=O)(=O)Nc2ncccn2)cc1` (stereo not given), the inhibition is -6.55%. Regarding `Cc1ccccc1OCC(=O)Nc1nnc(S(=O)(=O)N2CCCC2)s1`, the inhibition is -10.3%. For the compound `CN(C(=O)c1cccc(NC(=O)Cc2cccc(NC(=O)C3CCCN(C(=O)C4CC4)C3)c2)c1)C1CCC1` (stereo not given), the inhibition was 13.5%.

Regarding `O=C(CCN1C(=O)c2ccncc2C1=O)Nc1cc(F)ccc1F`, the inhibition was -12.6%. Consider `O=C(CCN1CCCCC1)N=Nc1c(O)[nH]c2ccccc12`, for which the inhibition is 6.66%.

`COc1cc2c(cc1OC)C(C(=O)NCc1ccco1)C1c3ccccc3CCN1C2=O` (stereo not given): the inhibition was 0.17%.

For `COc1ccc(Nc2cc(Sc3ccc(OC)cc3)ncn2)cc1`, the inhibition was 77.5% (active). `O=C(Oc1c(-c2ccco2)oc2ccccc2c1=O)c1cccnc1`: the inhibition was -16.3%.

As to `CCc1cccc(C)c1NC(=O)COC(=O)CNC(=O)c1cccs1`, the inhibition is 4.68%.

On to `Nc1ccc2[nH]c(=S)sc2c1`, for which the inhibition is 74.7% (active). For `CCOc1ccccc1Nc1ccc2nonc2c1[N+](=O)[O-]`, the inhibition was 77.2% (active). On to `Cc1csc(=O)n1CC(=O)Nc1ccc(S(C)(=O)=O)cc1`, for which the inhibition was 1.5%. To `CCCCCN(C(=O)CCC(=O)OCC(=O)NCc1ccc(OC)cc1)c1c(N)n(CCCC)c(=O)[nH]c1=O` belongs 6.98%; to `COc1cccc(-n2c(=S)[nH]c3c(oc4ccccc43)c2=O)c1`, 23.4%; to `Brc1ccc(C2=CC(c3ccco3)n3ncnc3N2)cc1` (stereo not given), 23.3%.

Turning to `COc1ccc(NC(=O)CN2C(=O)COc3ccc(S(=O)(=O)N4CCOCC4)cc32)c(OC)c1`, the inhibition was -0.58%. With `CCOc1cccc(/C=N/N2C(=O)CSC2=S)c1O`, the inhibition is 60.8% (active). For the compound `N=c1n(Cc2ccc(Cl)cc2)c2ccccc2n1CC(O)c1ccco1` (stereo not given), the inhibition is 8.27%. Regarding `O=C(CC1Oc2ccccc2NC1=O)NCCCN1CCN(Cc2ccccc2)CC1` (stereo not given), the inhibition was 17.8%. In the case of `FC(F)(F)c1ccc2c3n(nc2c1)CCN=C3c1ccc(Cl)cc1`, the inhibition is 21.6%.

As to `NC(=O)c1c(NC(=O)CSc2nnc(-c3ccco3)n2N)sc2c1CCCC2`, the inhibition was 7.61%. On to `COc1cc(S(=O)(=O)N2CCOCC2)ccc1NC(=O)COc1ccc(N(C)S(=O)(=O)c2ccc(C)cc2)cc1`, for which the inhibition was 3.13%. To `O=C(Nc1ccc(OC(F)(F)F)cc1)c1ccc2c(c1)no[n+]2[O-]` belongs 69.8% (active); to `COc1ccc(C(=O)NCc2nnc(SCCOc3ccccc3)n2C)cc1`, -13%; to `Cn1cnnc1SCC(=O)Nc1ccc(N2CCOCC2)cc1`, 7.84%.

`Cc1ccc(NC(=O)OCCNC(=O)c2ccncc2)cc1`: the inhibition is -14.7%.

Turning to `C=C(C)C(=O)Nc1cccc(C2=NOC3(C2)C[C@H](C(N)=O)N(C(=O)C(c2ccccc2)c2ccccc2)C3)c1` (stereo not given in full), the inhibition is -3.38%.

In the case of `O=C(N/N=C/c1cccc(Br)c1)c1ccc(N2CCCC2=O)cc1`, the inhibition was 9.79%. Next, `NC1=CC(=O)C(=O)c2cccnc21`: 51.8%. `O=C(NCCc1ccccc1)C(=O)NCC1OCCN1S(=O)(=O)c1cccs1` (stereo not given): the inhibition was -3.06%. On to `O=C(COC(=O)/C(=C/c1cccs1)c1cccs1)NCc1ccccc1Cl`, for which the inhibition is -3.87%. For the compound `CC1CCC(CN2CCN=C2N(C)C)CC1` (stereo not given), the inhibition was -9.19%. With `CCSc1nnc(NC(=O)c2ccc(C)cc2)s1`, the inhibition was 92.9% (active). In the case of `Cc1ccc(-c2cc(N)on2)cc1`, the inhibition is 8.69%.

Consider `CCc1cccc2c3c([nH]c12)C(CC)(CC(=O)O)OCC3` (stereo not given), for which the inhibition is -16.9%. To `CCOC(=O)CSc1nnc(NC(=O)c2cccc(S(=O)(=O)N3CCCCC3)c2)s1` belongs -28.5%; to `Cn1c(CCC(=O)OCC(=O)NCc2ccccc2Cl)nc(=O)c2ccccc21`, 60.9% (active). For the compound `COc1ccc(C(=O)Nc2cc(C)c(NC(=O)c3ccccc3OC)cn2)cc1`, the inhibition is 79.1% (active). Turning to `COc1cccc(C(=O)Nc2nnc(S(=O)(=O)N3CCOCC3)s2)c1`, the inhibition was 97.7% (active).

As to `O=C(c1ccc(S(=O)(=O)N2CCCC2)cc1)N1CCN(c2ccccc2F)CC1`, the inhibition was 7.54%. For `O=C(CN1CCN(c2ccc(O)cc2)CC1)Nc1cc(S(=O)(=O)N2CCOCC2)ccc1Cl`, the inhibition is 73.8% (active).

As for `O=C(Nc1ccc(S(=O)(=O)N2CCOCC2)cc1)c1ccc2ncsc2c1`, the inhibition is 72.8% (active).

Turning to `Cc1cccc(C)c1NC(=O)c1ccc(CN2CCc3ccccc3C2)cc1`, the inhibition is 4.01%. Regarding `Cc1ccc(OS(=O)(=O)c2ccc(-c3csc(C)n3)s2)c(C)c1`, the inhibition is 17.7%. Take `COc1cccc(C(=O)Nc2c3c(nn2-c2cccc(C)c2C)CS(=O)(=O)C3)c1OC`: the inhibition was 8.42%.

On to `S=C(Nc1cccnc1)Nc1ccccn1`, for which the inhibition was 7.51%. As to `Oc1c(C=Nc2cccc3nsnc23)ccc2ccccc12`, the inhibition is 64.6% (active).

On to `COC(=O)c1sc(=S)n(-c2ccccc2)c1N`, for which the inhibition is 65.1% (active).

As for `CCCCn1c(N)c(N(CC(C)C)C(=O)c2cccc(S(=O)(=O)N3CC(C)OC(C)C3)c2)c(=O)[nH]c1=O` (stereo not given), the inhibition was -1.62%. Take `COc1cc(C=NNC(=O)c2cccnc2)ccc1OC(=O)c1ccccc1F`: the inhibition is 0.22%. To `CCN(CC)S(=O)(=O)c1cccc(-c2n[nH]c(=S)n2/N=C/c2ccc(C(=O)OC)cc2)c1` belongs 13.1%. `O=c1c2c(nc3nc[nH]n13)CCC2`: the inhibition was 16.4%.

Take `Cc1cc(C)c2c(c1)c(C)cc1nnc(SCC(=O)NCc3ccco3)n12`: the inhibition is 46.3%. Consider `CC1(c2ccc3ccccc3c2)NC(=O)N(CC(N)=O)C1=O` (stereo not given), for which the inhibition is -14%. Next, `O=C1C(Cl)=C(Oc2ccccc2)C(=O)c2ccccc21`: 128% (active).

`Cc1cccc(C(=O)OC(C)C(=O)NC2CCCc3ccccc32)c1O` (stereo not given): the inhibition is -19.6%. For the compound `CC1CCC(NS(=O)(=O)c2ccc3c(c2)n(C)c(=O)c(=O)n3C)CC1` (stereo not given), the inhibition was -1.38%. On to `O=C1OC[C@@H]2CCCN2C(=O)[C@H](CC(=O)N(CCO)Cc2ccccc2)C/C=C\CC[C@@H]1Cc1ccc(F)cc1`, for which the inhibition was -6.25%. As to `CCOC(=O)C1C(=O)OC2(CCCC2)C1C(=O)OCC` (stereo not given), the inhibition was -2.05%. Regarding `CC1(c2ccccc2)NC(=O)N(CC(=O)N2CC(=O)Nc3ccccc32)C1=O` (stereo not given), the inhibition was 4.26%.

On to `C/C=C/C=C/C(=O)OCC(=O)Nc1ccc(Cl)cc1`, for which the inhibition was 8.86%. For `COc1cccc(NC(=O)COC(=O)/C=C/c2ccco2)c1`, the inhibition is 17.7%. To `O=c1[nH]c2ccccc2n2c(-c3ccccc3)nnc12` belongs 102% (active); to `O=C(NN=Cc1ccc2c(c1)CCC2)c1ccccc1O`, -13.6%.

Turning to `Cc1cccc(N2C(=O)N3[C@H](c4ccc(F)cc4)[C@@H]4C(=O)N(C5CCCCC5)C(=O)[C@@H]4[C@]3(Cc3ccccc3)C2=O)c1`, the inhibition was -21.6%. To `COc1cc2ccccc2cc1C(=O)Nc1ccccc1C` belongs -15.2%; to `O=C(COC(=O)c1cccc(Cl)c1)NC1CCCCCCC1`, 17.2%; to `CN(CC(=O)Nc1cccc2c1CCCC2)S(=O)(=O)c1ccc(Cl)cc1`, 6.22%. For `COCc1cc(C)nc2sc3c(=O)n(-c4cccc5ccccc45)nnc3c12`, the inhibition is -2.51%. On to `COc1ccc(C(=O)N2CCN(c3ncccn3)CC2)cc1S(=O)(=O)N1CCOCC1`, for which the inhibition was 4.39%. Turning to `CCOc1c2ccc(C(=O)NCc3ccc(OC(F)(F)F)cc3)cc2nn1C`, the inhibition was 1.65%. Next, `CCCCN1Cc2c(nc3cc(-c4ccccc4)[nH]n3c2=O)C1=O`: -27.7%.
